Data: PubChem BioAssay AID1159580 (chemical genetic matrix, 2015)
Several values for one entry are separate records, joined by “and”; a condition that tells them apart may be missing. Equal entries are not always repeated. Hit rate of the full screen: of about 5,500 compounds, about 2,000 (36%) were called active. Another 18% or so got no clear call; they are omitted. Cut-off read from the data, not from the text of the source: active = normalized growth mostly below about 0.91 (no sharp cut-off); inconclusive = no clear call, values can overlap the other calls; inactive = mostly above about 0.92. The list shows a part of the results.

Experiment: chemical genetic growth profiling, strain panel (AID 1159580);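 note: tested at 20 µM; growth read once vehicle control cultures reached saturation at 30 °C; 1 = growth at the plate median or of vehicle wells; lower values mean less growth of the strain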
Settings: growth OD

Measured: normalized growth

Cn1cnc2c1c(=O)[nH]c(=O)n2C
inactive: S. cerevisiae deletion strains, locus YJR075W, strain HOC1, hits give low values 1.03 | S. cerevisiae deletion strains, locus YKL009W, strain mrt4, hits give low values 0.989 | S. cerevisiae deletion strains, locus YKL068W, hits give low values 1.01 | S. cerevisiae deletion strains, locus YKL085W, strain MDH1 (second series), hits give low values 1.01 | S. cerevisiae deletion strains, locus YKL085W, strain MDH1, hits give low values 1.01 | S. cerevisiae deletion strains, locus YKL160W, strain elf1, hits give low values 0.995 | S. cerevisiae deletion strains, locus YKL190W, strain CNB1, hits give low values 1.01 | S. cerevisiae deletion strains, locus YKR001C, strain vps1, hits give low values 1 | S. cerevisiae deletion strains, locus YKR026C, strain gcn3, hits give low values 0.961 | S. cerevisiae deletion strains, locus YKR091W, strain srl3, hits give low values 0.964 | S. cerevisiae deletion strains, locus YLL001W, strain dnm1, hits give low values 0.994 | S. cerevisiae deletion strains, locus YLL026W, hits give low values 0.996 | S. cerevisiae deletion strains, locus YLL041C, strain sdh2, hits give low values 1.01 | S. cerevisiae deletion strains, locus YLR027C, strain aat2, hits give low values 0.987 | S. cerevisiae deletion strains, locus YLR039C, strain RIC1, hits give low values 1.02 | S. cerevisiae deletion strains, locus YLR058C, strain SHM2, hits give low values 1.01 | S. cerevisiae deletion strains, locus YLR102C, strain apc9, hits give low values 1.01 | S. cerevisiae deletion strains, locus YLR113W, strain HOG1, hits give low values 0.973 | S. cerevisiae deletion strains, locus YLR221C, strain rsa3, hits give low values 0.976 | S. cerevisiae deletion strains, locus YLR258W, strain gsy2, hits give low values 1 | S. cerevisiae deletion strains, locus YLR262C, strain YPT6 (second series), hits give low values 0.978 | S. cerevisiae deletion strains, locus YLR262C, strain YPT6, hits give low values 1.04 | S. cerevisiae deletion strains, locus YLR268W, strain sec22, hits give low values 1.04 | S. cerevisiae deletion strains, locus YLR320W, strain mms22, hits give low values 1 | S. cerevisiae deletion strains, locus YLR330W, strain CHS5, hits give low values 1.01 | S. cerevisiae deletion strains, locus YLR342W, strain FKS1 (second series), hits give low values 1.01 | S. cerevisiae deletion strains, locus YLR342W, strain FKS1, hits give low values 0.978 | S. cerevisiae deletion strains, locus YLR357W, strain rsc2, hits give low values 1 | S. cerevisiae deletion strains, locus YLR370C, strain arc18, hits give low values 0.97 | S. cerevisiae deletion strains, locus YLR371W, strain rom2, hits give low values 1.03 | S. cerevisiae deletion strains, locus YLR384C, strain iki3, hits give low values 0.994 | S. cerevisiae deletion strains, locus YLR418C, strain cdc73, hits give low values 0.99 | S. cerevisiae deletion strains, locus YML016C, strain PPZ1, hits give low values 1.01 | S. cerevisiae deletion strains, locus YML032C, strain rad52, hits give low values 1.03 | S. cerevisiae deletion strains, locus YML120C, strain ndi1, hits give low values 0.959 | S. cerevisiae deletion strains, locus YML124C, strain tub3, hits give low values 1.01 | S. cerevisiae deletion strains, locus YMR058W, strain fet3, hits give low values 0.97 | S. cerevisiae deletion strains, locus YMR078C, strain ctf18, hits give low values 1.01 | S. cerevisiae deletion strains, locus YMR125W, strain sto1, hits give low values 0.978 | S. cerevisiae deletion strains, locus YMR129W, hits give low values 0.979 | S. cerevisiae deletion strains, locus YMR205C, strain PFK2, hits give low values 0.979 | S. cerevisiae deletion strains, locus YMR223W, strain ubp8, hits give low values 1 | S. cerevisiae deletion strains, locus YMR231W, strain pep5, hits give low values 1 | S. cerevisiae deletion strains, locus YMR263W, strain SAP30, hits give low values 1.01 and 0.995 | S. cerevisiae deletion strains, locus YMR307W, strain GAS1, hits give low values 0.981 and 0.999 | S. cerevisiae deletion strains, locus YNL067W, strain RPL9B, hits give low values 1.02 | S. cerevisiae deletion strains, locus YNL071W, strain lat1, hits give low values 0.983 | S. cerevisiae deletion strains, locus YNL128W, strain TEP1, hits give low values 1.02 and 1.01 | S. cerevisiae deletion strains, locus YNL153C, strain GIM3, hits give low values 1.01 | S. cerevisiae deletion strains, locus YNL175C, strain NOP13, hits give low values 0.995 | S. cerevisiae deletion strains, locus YNL183C, strain NPR1, hits give low values 0.948 | S. cerevisiae deletion strains, locus YNL197C, strain WHI3, hits give low values 1.02 | S. cerevisiae deletion strains, locus YNL209W, strain ssb2, hits give low values 0.986 | S. cerevisiae deletion strains, locus YNL224C, strain SQS1, hits give low values 1.01 | S. cerevisiae deletion strains, locus YNL233W, strain BNI4, hits give low values 1.01 | S. cerevisiae deletion strains, locus YNL248C, strain rpa49, hits give low values 0.978 | S. cerevisiae deletion strains, locus YNL250W, strain rad50, hits give low values 1.02 | S. cerevisiae deletion strains, locus YNL271C, strain bni1, hits give low values 1.01 | S. cerevisiae deletion strains, locus YNL298W, strain CLA4, hits give low values 1 | S. cerevisiae deletion strains, locus YNL307C, strain MCK1, hits give low values 1 | S. cerevisiae deletion strains, locus YNL322C, strain KRE1 (second series), hits give low values 0.953 | S. cerevisiae deletion strains, locus YNL322C, strain KRE1, hits give low values 1.01 and 1.02 | S. cerevisiae deletion strains, locus YNR049C, strain mso1, hits give low values 0.993 | S. cerevisiae deletion strains, locus YNR052C, strain pop2, hits give low values 1.01 | S. cerevisiae deletion strains, locus YOL006C, strain TOP1, hits give low values 1.06 | S. cerevisiae deletion strains, locus YOL012C, strain htz1 0.781 | S. cerevisiae deletion strains, locus YOL147C, strain pex11, hits give low values 1.01 | S. cerevisiae deletion strains, locus YOR001W, strain rrp6, hits give low values 0.986 | S. cerevisiae deletion strains, locus YOR061W, strain CKA2, hits give low values 1.01 | S. cerevisiae deletion strains, locus YOR069W, strain VPS5, hits give low values 1.01 | S. cerevisiae deletion strains, locus YOR070C, strain gyp1, hits give low values 1 | S. cerevisiae deletion strains, locus YOR080W, strain dia2, hits give low values 0.972 | S. cerevisiae deletion strains, locus YOR083W, strain WHI5 (second series), hits give low values 1 | S. cerevisiae deletion strains, locus YOR083W, strain WHI5, hits give low values 0.979 | S. cerevisiae deletion strains, locus YOR106W, strain vam3, hits give low values 0.977 | S. cerevisiae deletion strains, locus YOR136W, strain idh2, hits give low values 1.01 | S. cerevisiae deletion strains, locus YOR144C, strain elg1, hits give low values 1.01 | S. cerevisiae deletion strains, locus YOR184W, strain ser1, hits give low values 1.01 | S. cerevisiae deletion strains, locus YOR231W, strain MKK1, hits give low values 0.976 | S. cerevisiae deletion strains, locus YOR265W, strain rbl2, hits give low values 0.997 | S. cerevisiae deletion strains, locus YOR270C, strain vph1, hits give low values 0.986 | S. cerevisiae deletion strains, locus YOR290C, strain snf2, hits give low values 0.994 | S. cerevisiae deletion strains, locus YOR316C, strain cot1, hits give low values 1.01 | S. cerevisiae deletion strains, locus YPL051W, strain arl3, hits give low values 1 | S. cerevisiae deletion strains, locus YPL055C, strain LGE1, hits give low values 1.01 and 1.03 | S. cerevisiae deletion strains, locus YPL078C, strain atp4, hits give low values 0.979 | S. cerevisiae deletion strains, locus YPL106C, strain sse1, hits give low values 0.954 | S. cerevisiae deletion strains, locus YPL240C, strain hsp82, hits give low values 0.989 | S. cerevisiae deletion strains, locus YPL241C, strain CIN2, hits give low values 1.01 | S. cerevisiae deletion strains, locus YPL256C, strain CLN2, hits give low values 0.932 | S. cerevisiae deletion strains, locus YPR119W, strain clb2, hits give low values 1.02 | S. cerevisiae deletion strains, locus YPR141C, strain kar3, hits give low values 1.01 | S. cerevisiae deletion strains, locus YPR163C, strain tif3, hits give low values 1.01 | S. cerevisiae deletion strains, locus YPR167C, strain met16, hits give low values 1.01 | S. cerevisiae deletion strains, strain wtn01, hits give low values 1.01 | S. cerevisiae strains, strain wild type, hits give low values 1.01
